GDH-TPI counter-1: GDH-TPI coupling enzyme inhibitors, primary screen, artefact control for M. tuberculosis FBA inhibitor project, biochemical, absorbance, full deck | 360,000 compounds, 1.2% hits | inhibition, % at 4.8 µM | AID 588335, 2011 | GDH-TPI coupled enzyme counterscreen, NADH absorbance; in the data active means inhibition above about 30%
RecA splice inh: Mtb RecA intein splicing inhibitors, primary screen, biochemical, fluorescence, HTS; cell-free RecA intein splicing; inhibition, % (concentration not given with the values); 290,000 compounds, 0.75% hits; Protein RecA (Mycobacterium tuberculosis (strain ATCC 25618 / H37Rv)), P9WHJ3; in the data active means inhibition above about 30%
Rv3671c inh: Rv3671c serine protease inhibitors, primary screen, biochemical, fluorescence polarization, M. tuberculosis H37Rv; P9WHR9; inhibition, % at 5.96 µM; 320,000 compounds, 0.048% hits; AID 2606, 2010; in the data active means inhibition above about 38%;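 further: extracellular domain of Rv3671c used as enzyme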
Target sequence (P9WHR9 whole entry, looked up, the tested form may be a part): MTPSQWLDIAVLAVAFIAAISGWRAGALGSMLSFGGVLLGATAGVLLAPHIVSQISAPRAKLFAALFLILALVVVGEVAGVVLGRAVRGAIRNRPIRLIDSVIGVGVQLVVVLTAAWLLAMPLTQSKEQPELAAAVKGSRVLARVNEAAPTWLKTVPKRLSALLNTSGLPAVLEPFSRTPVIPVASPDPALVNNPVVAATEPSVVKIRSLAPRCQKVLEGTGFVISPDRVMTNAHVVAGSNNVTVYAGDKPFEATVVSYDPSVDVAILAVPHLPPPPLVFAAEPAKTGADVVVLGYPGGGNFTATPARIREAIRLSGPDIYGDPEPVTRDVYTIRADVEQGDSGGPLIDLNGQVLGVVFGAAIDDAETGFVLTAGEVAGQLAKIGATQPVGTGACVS
Mtb UGM inh: M. tuberculosis UGM enzyme inhibitors, primary screen, biochemical, fluorescence polarization, single point; UDP-galactopyranose mutase (Mycobacterium tuberculosis (strain ATCC 25618 / H37Rv)), …; purified UGM, fluorescence polarization probe displacement; inhibition, % at 10 µM; 320,000 compounds, 0.06% hits; in the data active means inhibition above about 10%, passing the limit was not always enough
Mtb FBA inh: Mtb FBA enzyme inhibitors, primary screen, biochemical, fluorescence, strain H37Rv; 360,000 compounds, 2.3% hits; purified M. tuberculosis FBA, fluorescence read-out; Fructose-bisphosphate aldolase (Mycobacterium tuberculosis (strain ATCC 25618 / H37Rv)), …; inhibition, % at 1 µM; AID 588726, 2011
Mtb betalactam: beta-lactam sensitization of Mtb H37Rv, H37Rv | M. tuberculosis H37Rv growth with meropenem, percent inhibition | inhibition, % at 25 µM | 330,000 compounds, 0.27% hits; call rule not given here;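 further: growth measured after seven days incubation then overnight dye step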
Mtb FBA inh conf: M. tuberculosis aldolase blockers, biochemical, fluorescence, strain H37Rv, confirmation | shares compounds with Mtb FBA inh | purified M. tuberculosis FBA, fluorescence read-out | inhibition, % at 1 µM | 5,600 compounds, 78% hits | AID 651616, 2012
GDH-TPI counter-2: GDH-TPI coupling enzyme inhibitors, artefact control for M. tuberculosis FBA inhibitor project, biochemical, fluorescence, high throughput; shares compounds with Mtb FBA inh; GDH-TPI coupled enzyme counterscreen; inhibition, % at 1 µM; 5,600 compounds, 81% hits; AID 652141, 2013; in the data active means inhibition above about 10%
A number is an active result; 0 = inactive; ? = inconclusive; - = no result shown; + = active, no number. Shown are actives, neighbours in structure and some others; about 4% of the full set was active somewhere. Unless noted, no stated cut-off is given here; in the data, active means inhibition above about 27%; inactive means the rest.

SMILES	GDH-TPI counter-1	RecA splice inh	Rv3671c inh	Mtb UGM inh	Mtb FBA inh	Mtb betalactam	Mtb FBA inh conf	GDH-TPI counter-2
COC(=O)C1=C(C)NC2=C(C(=O)CC(C)(C)C2)C1c1cccc(C)n1 (stereo not given)	0	0	0	0	0	?	-	-
N#C/C(=N\Nc1ccc(F)cc1)C(=O)C1CC1	0	0	0	0	37	0	63	59
CCOc1cc(N2CCOCC2)c(OCC)cc1NC(=O)COC(=O)CCn1c(C)csc1=O	0	0	0	0	0	0	-	-
CC(C)c1ccc(NC(=O)c2ccc(-c3ccnn3C)c3ccoc23)cc1	0	-	-	-	0	-	-	-
Cc1cc(C)nc(Sc2ncnc3sc4c(c23)CCC4)n1	0	0	0	0	49	0	0	0
COc1ccc2oc(C(=O)OCC(=O)NC(C)(C#N)C3CC3)c(C)c2c1 (stereo not given)	0	0	0	0	31	0	0	24
CCN1CCN(S(=O)(=O)c2ccc(Cl)c(C(=O)NC3CCCC3)c2)CC1	0	0	0	0	47	0	+	+
[N-]=[N+]=NCc1cn2cccnc2n1	0	0	0	0	63	0	79	63
Cc1c(NC(=O)C(C)Oc2ccc(Br)cc2Cl)c(=O)n(-c2ccccc2)n1C (stereo not given)	0	0	0	0	0	0	-	-
Clc1ccc(CNc2cnccn2)cc1Cl	0	0	0	0	61.2	0	0	0
COCc1cc(=O)[nH]c(N2CCN(Cc3ccc4c(c3)OCO4)CC2)n1	0	0	0	0	0	0	-	-
N#Cc1c(NC(=O)c2ccc(Br)o2)n(-c2ccccc2)c2nc3ccccc3nc12	0	0	0	0	48	0	34	25
COc1cc(-c2nc(-c3ccccc3)c(-c3ccc(F)cc3)[nH]2)cc2c1OCO2	0	0	0	0	31	0	103	71
O=c1ccc(-c2nc3cc(Cl)ccc3n2Cc2ccccc2)c[nH]1	0	0	0	0	0	0	-	-
CCOC(=O)[C@H]1[C@H]2COc3ccc(Cl)cc3[C@@H]2N2C(=O)CN(C)C(=O)[C@@]12C	0	-	0	0	0	0	-	-
COc1ccc2oc(C(=O)OCC(=O)NC(=O)NC(C)C)c(C)c2c1	0	0	0	0	35	0	45	35
Cn1cc(-c2ccc(Cl)cc2)cc(C#N)c1=O	0	0	0	0	56	0	0	17
COc1ccc2cc(/C(C)=N/NC(=O)c3cc(-c4cccnc4)nc4ccccc34)ccc2c1	0	0	0	0	34	0	105	89
COc1ccc(C(=O)COc2ccc(C(C)=O)cc2OC)cc1OC	0	-	-	-	0	-	-	-
COc1cccc(NC(=O)CN(C)C(=O)CC2CCCCC2)c1	0	-	-	-	0	-	-	-
O=C(COc1ccc(Br)cc1)N1CCN(C2CCCC2)CC1	0	0	0	0	33	0	29	13
CCOC(=O)Cc1csc(SC(C)C(=O)NC2CCCCC2C)n1 (stereo not given)	0	0	0	0	0	0	-	-
Nc1nc(N2CCCCC2)nc2ccccc12	0	0	0	0	31	0	44	37
O=C(c1nc[nH]c1C(=O)N1CCN(c2ccccc2)CC1)N1CCN(c2ccccc2)CC1	0	-	0	0	0	0	-	-
O=C(Nc1cccc(C(=O)O)c1)/C(=C\c1ccc2c(c1)OCO2)NC(=O)c1ccccc1	0	0	0	0	0	0	-	-
SMILES	GDH-TPI counter-1	RecA splice inh	Rv3671c inh	Mtb UGM inh	Mtb FBA inh	Mtb betalactam	Mtb FBA inh conf	GDH-TPI counter-2
NS(=O)(=O)c1cc2c(cc1Cl)NC(c1ccccc1OCC(=O)O)NS2(=O)=O (stereo not given)	0	0	0	0	0	0	-	-
COc1cccc(OCC(O)CN2CCC(CN3C(=O)c4cccc5cccc(c45)C3=O)CC2)c1 (stereo not given)	0	0	0	0	0	0	-	-
Cc1cccc(CSC(=N)N)c1	0	0	0	0	0	0	-	-
COc1ccc(OC)c(/C=C/C(=O)N(C)CC(=O)Nc2cc(C)ccc2C)c1	0	0	0	0	29	0	34	29
Cc1ccc(NCc2nnc(SCC(=O)NNC(=O)Cc3ccccc3)n2C)cc1	0	0	0	0	0	0	-	-
CCOc1c2ccc(C(=O)NCc3ccc(OC)cc3)cc2nn1CCOC	0	0	0	0	60	0	99	72
COc1ccc(N2CCN(S(=O)(=O)CCNC(=O)C3CC3)CC2)cc1	0	0	0	0	0	0	-	-
c1ccc(-c2ccc3ccccc3n2)cc1	0	0	0	0	0	0	-	-
CCC(C)[C@H](NC(=O)OC(C)(C)C)C(=O)N/N=C/c1ccc2cc(OC)ccc2n1 (stereo not given in full)	0	0	0	0	33	0	+	181
Cn1c(-c2ccccc2)cc2ccccc21	0	0	0	0	0	0	-	-
O=C(c1ccco1)N1CCN(C(=O)c2cc3ccccc3oc2=O)CC1	0	0	0	0	0	0	-	-
CC(=O)Nc1ccc(-c2cc(C(=O)O)c3ccccc3n2)cc1	0	-	0	0	56.0	0	+	195.2
CC(C)(CO)NS(=O)(=O)c1ccc2c(c1)oc(=O)c1cc(S(=O)(=O)NC(C)(C)CO)ccc12	0	-	0	0	81.0	0	0	0
COc1cccc(Nc2ccc(C(=O)O)cc2N)c1	0	0	0	0	62	0	49	49
CCOC(=O)C(CC)c1cc2n(c(=O)c1C#N)CCC21OCCO1 (stereo not given)	-	-	-	-	69.1	-	+	+
CC(C)CN(C(=O)CCCOc1ccc(Cl)cc1Cl)c1c(N)n(Cc2ccccc2)c(=O)[nH]c1=O	0	0	0	0	0	0	-	-
CCc1nc2c(OCc3cccc(Cl)c3)cccn2c1N(C)C(C)=O	0	-	-	-	0	-	-	-
O=c1cccc(-c2ccccc2)[nH]1	0	0	0	0	0	0	-	-
O=C1c2cccc3cccc(c23)C(=O)N1CC1CCN(S(=O)(=O)c2ccccc2)CC1	0	-	-	-	54	-	47	29
O=C(COc1ccc(Br)cc1)N1CCCCCC1	0	0	0	0	0	0	-	-
COc1ccc2oc(=O)c(C(=O)NCc3cccnc3)cc2c1	0	0	0	0	44	0	0	0
